According to PubChem BioAssay AID590 (National Center for Advancing Translational Sciences (NCATS), 2007):
Hit rate of the full screen: of about 59,000 compounds, about 6,500 (11%) were called active. Not shown: some 15% with an inconclusive outcome. Cut-off read from the data, not from the text of the source: active = max dye-equivalent concentration above about 10 nM; inconclusive = mostly about 1.1 nM to 9.6 nM; inactive = weaker than that. Shown is part of a subset that was picked to be rich in actives. Some compounds were tested as several samples or in several runs, with calls that do not always agree.

Assay: qHTS Assay for Spectroscopic Profiling in A350 Spectral Region
Conditions: Compound autofluorescence, 340/450 nm, Alexa 350 dye-equivalents; active compounds read high

SMILES | max dye-equivalent concentration | outcome
CCOC(=O)c1[nH]c2ccccc2c1N=C(C)N(CC)CC | inactive | 
COc1ccc(-c2cc3ccc(OCc4nn[nH]n4)cc3oc2=O)cc1 | 11000 nM (active) | 
COc1ccc(N(C(=O)c2cccnc2)S(=O)(=O)c2ccc3c(c2)n(C)c(=O)n3C)cc1 | inactive | 
CCN1CCN(C(=O)CN(C)S(=O)(=O)c2ccc(OC)cc2)CC1 | inactive | 
CSc1nc(N)c(C#N)c(-c2ccccc2Cl)c1C#N | inactive | 
O=C(CCOc1ccccc1)NCc1ccccc1 | inactive | 
CC(=O)c1cc(-c2ccccc2)[nH]c1N1CCCC1 | inactive | 
O=C(CSc1nnc(-c2cnccn2)n1Cc1ccco1)c1ccc(Cl)c(Cl)c1 | inactive | 
COc1ccc(-c2cn3ccsc3n2)cc1 | inactive | 
Cc1cc(C)c2c(c1)cc(C)c1nnc(SCC(=O)Nc3cc(C)on3)n12 | inactive | 
Cc1ccc(S(=O)(=O)N2CCCC2CO)cc1 (stereo not given) | inactive | 
CCCc1nc(-c2ccccc2O)n(-c2ccccc2)n1 | inactive | 
O=c1c(-c2ccc(F)cc2)nc2cnc(N3CCOCC3)nc2n1-c1ccccc1 | 29 nM (active) | 
CCCCC(=O)Nc1ccc2c(c1)OCCO2 | inactive | 
O=C1C=C(NCCNc2c(F)c(F)c(CO)c(F)c2F)CCC1 | inactive | 
CC(=O)NC(Cc1ccc(F)cc1)C(=O)O (stereo not given) | inactive | 
COc1ccc(OCCCON2C(=O)c3ccccc3C2=O)cc1 | inactive | 
O=C(Nc1cc(C(F)(F)F)ccc1Cl)c1cc(C2CC2)on1 | inactive | 
Cc1cc(=O)[nH]c(SCc2cc(Cl)ccc2OC(F)F)n1 | inactive | 
CC(=O)/C(=N\N=C(N)N)c1ccccc1 | inactive | 
Fc1ccccc1OCCSc1nc2ccccc2o1 | inactive | 
O=S(=O)(NCc1ccc2c(c1)OCO2)c1cccc2nsnc12 | inactive | 

SMILES | max dye-equivalent concentration | outcome
CN(C(=O)C1CCOC1)c1nnc(-c2cccnc2)s1 (stereo not given) | inactive | 
CN1CCC2(CC1)NC(=O)NC2=O | inactive | 
O=c1oc2c(CN3CCCCC3)c(O)ccc2c2c1CCCCC2 | 13000 nM (active) | 
COc1c(O)cccc1-c1nnn(CCC(=O)OCC(=O)c2ccccc2)n1 | inactive | 
CCOC(=O)C1(Cc2ccc(O)cc2)NC(c2ccccc2F)C2C(=O)N(C)C(=O)C21 (stereo not given) | inactive | 
CC1(C)Cc2ccccc2-c2nc(CN3CCOCC3)[nH]c(=O)c21 | inactive | 
COc1ccc(N2C(=O)CC(N3CCC(C(N)=O)CC3)C2=O)cc1 (stereo not given) | inactive | 
O=C(CC1CCCCC1)Nc1c2c(nn1-c1ccc(F)cc1)CS(=O)(=O)C2 | inactive | 
CSc1cccc(NC(=O)CSc2ccccc2)c1 | inactive | 
COC(=O)c1ccccc1NC(=O)CN(Cc1ccccc1)S(C)(=O)=O | inactive | 
COc1ccc(-c2n[nH]c(C)c2-c2ccc(OC)c(OC)c2)c(O)c1 | inactive | 
CCOC(=O)CCc1c(C)c2ccc(OCc3nn[nH]n3)c(C)c2oc1=O | 30 nM (active) | 
CC(=O)N1CSCC1C(=O)O (stereo not given) | inactive | 
COc1ccc2c(c1OC)C(=O)N(c1ncn[nH]1)C2 | inactive | 
Cc1c(C(=O)N2CCOCC2)[nH]c2ccc(OCc3ccccc3)cc12 | inactive | 
COc1cccc(C2/C(=C(/O)c3ccncc3)C(=O)C(=O)N2CCCN(C)C)c1 (stereo not given) | inactive | 
Cc1ccc(CNC(=O)C2CCCN(S(C)(=O)=O)C2)cc1 (stereo not given) | inactive | 
CC(=O)Nc1ccc(S(=O)(=O)Nc2cccc(NC(=O)C(C)(C)C)c2)cc1 | inactive | 
O=C(CN1C(=O)CCC1=O)Nc1ccc(S(=O)(=O)N2CCOCC2)cc1 | inactive | 
COCCn1nnnc1C(c1ccccc1Cl)N1CCN(c2ccccc2OC)CC1 (stereo not given) | inactive | 
CNC(=O)c1ccc2nc(NC(C)=O)sc2c1 | inactive | 
O=c1cc(-c2ccccc2)[nH]c2nc(Cl)ccc12 | 69 nM (active) | 

SMILES | max dye-equivalent concentration | outcome
Cc1cc(C)cc(OCc2nnc(SCC(=O)OC3CCCCC3)o2)c1 | inactive | 
Cc1ccc(-c2nnn(CC(=O)N(CCO)C(C(=O)NC(C)(C)C)c3ccncc3)n2)cc1 (stereo not given) | inactive | 
O=C(Cn1ccc(=O)[nH]c1=O)Nc1ccc(C(=O)O)c(O)c1 | inactive | 
O=c1oc2cc(O)ccc2cc1-c1ccc(F)cc1 | 100 nM (active) | 
O=C1c2oc3ccc(Br)cc3c(=O)c2C(c2cccc(F)c2)N1CCO (stereo not given) | inactive | 
CCOC(=O)N1CCN(C(=O)c2cn(C)c3ccc(S(=O)(=O)N4CCCC4)cc3c2=O)CC1 | inactive | 
O=C1CCC(C(=O)Nc2ccc(OC(F)F)cc2)N1 (stereo not given) | 22 nM (active) | 
Cc1ccccc1N1CCN(S(=O)(=O)C[C@@]23CC[C@H](C[C@H]2NC(=O)[C@@H](N)CCS(C)(=O)=O)C3(C)C)CC1 | inactive | 
COC(=O)C1=C(C)NC(=O)NC1/C=C/c1ccccc1 (stereo not given) | inactive | 
Cc1nn2c3cc(N4CCOCC4)ccc3nc2c2ccccc12 | inactive | 
COc1cccc2cc(C(C)N(CCCN3CCOCC3)C(=O)Nc3ccc(Cl)cc3)oc12 (stereo not given) | inactive | 
COCCCn1c(CCC(=O)O)ccc1-c1ccc(F)cc1 | 1500 nM (active) | 
O=C(O)Cc1ccc(-c2ccccc2)cc1 | 47 nM (active) | inactive
CC(C)C(c1nnnn1Cc1ccccc1)N1CCC(C(N)=O)CC1 (stereo not given) | inactive | 
CC(=O)OC(C)C[N+](C)(C)C (stereo not given) | 570 nM (active) | 
CN(C)CCCNc1c2c(c(C#N)c3nc4ccccc4n13)CCC2 | 94 nM (active) | 
O=c1c(-c2ccc(F)cc2)nc2cnc(N3CCNCC3)nc2n1Cc1cccs1 | 16 nM (active) | 
Cc1cc(-n2nc(C)cc2C)n2ncc(-c3ccccc3)c2n1 | inactive | 
O=C(Nc1ccccc1)Nc1ccccc1C(=O)NCc1ccco1 | inactive | 
Cc1cc(C(=O)NCCCc2ccccc2)no1 | inactive | 
O=C(NCCc1ccco1)c1nn(Cc2ccccc2)c(=O)c2ccccc12 | inactive | 
CC(C)(C)n1nnc(CCc2nnn(C(C)(C)C)n2)n1 | inactive | 

SMILES | max dye-equivalent concentration | outcome
O=C(c1cccs1)N1CCCC(c2nc(-c3ccc(F)cc3)no2)C1 (stereo not given) | inactive | 
CCCc1[nH]nc2c1C(c1ccc(OC)c(Cn3nc(C)c(Br)c3C)c1)C(C#N)=C(N)O2 (stereo not given) | inactive | 
N=C(CC(=O)Nc1ccccn1)c1ccccc1 | inactive | 
COc1ccccc1N1CCN(C(=O)CSc2nnc(-c3ccoc3C)o2)CC1 | inactive | 
Cc1cc(C(=O)OCC(=O)c2c(N)n(C)c(=O)n(C)c2=O)c(C)o1 | inactive | 
CSCCC1NC2(C(=O)Nc3ccc(Cl)cc32)[C@@H]2C(=O)N(C3CCCC3)C(=O)[C@H]12 (stereo not given in full) | inactive | 
CCOc1ccc(OCC)c(NC(=O)C2CCN(S(=O)(=O)c3c(C)noc3C)CC2)c1 | inactive | 
COCCNC(=O)C(c1ccc(C)o1)N(Cc1ccccc1)C(=O)Cn1nnc2ccccc21 (stereo not given) | inactive | 
CC1=C(C(=O)Nc2ccc(Cl)cc2)C(c2ccco2)NC(=O)N1 (stereo not given) | inactive | 
CCOC(=O)C1=C(C)NC(C)=C(C(=O)OCC)C1c1ccccn1 | 330 nM (active) | 
CCOc1ccccc1Nc1nnc(SCC(=O)Nc2cc(C)on2)s1 | inactive | 
COc1ccc(C2=CC(c3cccc(OC)c3)n3nnnc3N2)cc1 (stereo not given) | 15 nM (active) | 
CCOC(=O)c1cnc(SCC(=O)NCc2ccco2)nc1N | inactive | 
C=CCn1c2ccccc2c2nnc(SC(CC)C(=O)Nc3nc(C)c(C(=O)OCC)s3)nc21 (stereo not given) | 56 nM (active) | 
Cc1ccc(S(=O)(=O)N2CCC(N3CCCCCC3)CC2)cc1 | inactive | 
C=C(C)Cn1c(SCC(=O)NCc2ccco2)nc2sc3c(c2c1=O)CCC3 | inactive | 
CCN(CC)C(=O)C1CCC(C)(C(=O)O)C1(C)C (stereo not given) | inactive | 
CCCOc1ccc(/C(O)=C2/C(=O)C(=O)N(CCN(C)C)C2c2ccc(OC)c(OC)c2)cc1 (stereo not given) | inactive | 
O=C(Cn1nc(C(F)(F)F)c2c1CCC2)NCc1ccc(F)cc1 | inactive | 
Cc1nonc1OCCn1nnnc1N | inactive | 
O=C(O)CCC(=O)Nc1ccc(N2CCOCC2)cc1 | inactive | 
O=C(COc1ccc2c3c(c(=O)oc2c1)CCC3)NC1CCCCC1 | 82 nM (active) | 

SMILES | max dye-equivalent concentration | outcome
CC(C)C(NC(=O)OCc1ccccc1)C(=O)OCC(=O)N1C(C)CCCC1C (stereo not given) | 48 nM (active) | 
COc1ccc2nc(N3CCCC(O)C3)c(C#N)cc2c1 (stereo not given) | 130 nM (active) | 
O=C(Nn1cnc2ccccc2c1=O)c1ccc(F)cc1Cl | inactive | 
c1ccc(CCN2CCN=C2Cc2ccccc2)cc1 | inactive | 
CC(C)OC(=O)C(C#N)c1nc2ccccc2nc1N1CCN(Cc2ccc3c(c2)OCO3)CC1 (stereo not given) | 120 nM (active) | 
CCn1c(CNc2ccc(OC)cc2)nnc1SCC(=O)c1ccc(OC)cc1 | inactive | 
CC1(C)Cc2c(sc3nc4n(c(=N)c23)CCCCC4)CO1 | inactive | 
O=C(CSc1nc2ccccc2o1)N1CCN(c2ccccc2)CC1 | inactive | 
C=CCn1c(C2CC(=O)N(c3ccc(C)cc3)C2)nc2ccccc21 (stereo not given) | inactive | 
CCCSc1nc2c(c(=O)n(C)c(=O)n2C)n1Cc1ccc(C)cc1 | inactive | 
CN(C)c1ccc(NC(=O)c2ccncc2)c2ccccc12 | inactive | 
COC(=O)c1sc(NC(=O)c2csc3c2CCCC3)nc1C | inactive | 
CCOC(=O)c1c(-n2cnnn2)sc(C)c1C | inactive | 
O=C(CSc1nc2[nH]ncc2c(=O)n1-c1ccccc1)N1CCCc2ccccc21 | inactive | 
CCn1nnc(NC(=O)c2c(OC)cccc2OC)n1 | inactive | 
CC(C)N1C(=O)C2C(C(=O)NC3CCCCC3)C3C=CC2(O3)C1C(=O)NC1CCCC1 (stereo not given) | inactive | 
C[C@H](NC(=O)OC(C)(C)C)c1nnc(SCC(N)=O)o1 | inactive | 
CC1(C)CC(CCC(=O)Nc2ccccc2Cl)C(=O)O1 (stereo not given) | inactive | 
Cc1cc(C)c2nc(N3CCCC3)c(C#N)cc2c1 | 130 nM (active) | 
OCCCNC(c1ccccc1)c1ccc(O)cc1 (stereo not given) | inactive | 
CC1=C(C(=O)Nc2ccccc2)C(c2cccs2)C(C#N)=C(SCC#N)N1 (stereo not given) | inactive | 
